High-throughput results deposited in PubChem by National Center for Advancing Translational Sciences (NCATS).
Only some compounds are listed: those with a hit (about 21% of all), similar ones and a draw of the others.
Pf growth 96h – P. falciparum growth inhibition at 96 hours; P. falciparum luciferase reporter growth, 96 h; Potency, µM (highest dose often 28.7 µM), without a hit: top-dose activity change, negative = inhibition, usual class: inhibitors; 320,000 tested, 6.9% active; further: potency means the concentration at half of the fitted maximal effect; on the % scale 0 is the no-effect control and ±100 the full control effect
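Erythrocytes infected with luciferase-expressing P. falciparum were dispensed at 2% hematocrit and 0.05% parasitemia (final), then incubated with compounds 96 hours at 37 C in 5% CO2. Luminescence after detection reagent addition reported growth.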
Pf growth 48h – P. falciparum growth inhibition at 48 hours (one generation); P. falciparum luciferase growth in erythrocytes, 48 h; Potency, µM (titrated, usually from 28.7 µM), for the others: top-dose activity change, negative = inhibition, most hits filed as inhibitors; 310,000 tested, 5.9% active; AID 504832; further: potency means the concentration at half of the fitted maximal effect; on the % scale 0 is the no-effect control and ±100 the full control effect
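Firefly luciferase activity from engineered P. falciparum reports growth; inhibitors lower the luminescent signal. Cultures contained 2% hematocrit erythrocytes at 0.1% final parasitemia.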
SARS PLpro yeast – blocks SARS-CoV papain-like protease in a yeast assay; Potency, µM (highest dose often 32.9 µM), without a hit: at the highest dose activity, positive = growth rescue, hits mostly activators; S. cerevisiae expressing SARS-CoV PLpro, growth rescue; 330,000 tested, 0.19% active; calls by dose curve; further: potency means the concentration at half of the fitted maximal effect; 0% is about no effect; nearly all actives have a fitted effect of over 55% in size
Cycloheximide cs – counter-screen for Shiga toxin inhibitors: cycloheximide protein synthesis inhibition; max response, %; 300,000 tested, 12% active; cell reporter, cycloheximide protein synthesis inhibition counterscreen; AID 2314; in the data active means max response mostly above about 13%, no sharp cut-off; inactive means mostly below about 14%; further: read at 38.3 µM for the half of the compounds with a filed dose; 0% is about no effect
Shiga inhibitor – inhibitors of Shiga toxin in Vero cells; inhibition, % at 38.7 µM; 290,000 tested, 9.2% active; AID 2315; Vero cells, Shiga toxin protein synthesis inhibition reporter; in the data active means inhibition mostly above about 28%, no sharp cut-off; inactive means mostly below about 43%; further: 0% is about no effect
NS1 function inh – influenza NS1 inhibition. AID 2326. 270,000 tested, 0.4% active. Potency, µM (doses to about 46.1 µM), for inactives: at the highest dose activity, positive = more growth; calls by dose curve; further: potency means the concentration at half of the fitted maximal effect; actives are rising curves; nearly all actives have a fitted effect of over 50% in size
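Recovery from NS1-induced slow growth read by OD600 in budding yeast switched to galactose assay medium (pH 6.0, -URA) at 1:100 dilution. Compound 23 nl per well; the matching strain lacking NS1 serves as control.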
The depositor's hits bear a star; i = inactive; ? = inconclusive; / = no result shown. Unless noted, the call rests on the fitted dose curve; in most records, active means well fitted inhibition curve with a large enough effect; inconclusive means small, poorly fitted or top-dose-only effect, or another doubt; inactive means no such curve, though single readings can be large or run the other way.

SMILES | Pf growth 96h | Pf growth 48h | SARS PLpro yeast | Cycloheximide cs | Shiga inhibitor | NS1 function inh
O=Cc1c(N2CCSCC2)nc2ccccn2c1=O | 12.5% | 6.0% | -0.2% | 1.0 | 1.2 | 5.4%
Cc1cccnc1CCNCc1c(C(=O)N2C[C@@H](C)O[C@@H](C)C2)nc2ccc(Cl)cn12 | -4.8% | 10.4µM* | 0.2% | 5.7 | -8.2 | 4.9%
CCN(C(=O)CCN1C(=O)/C(=C/c2ccccc2)SC1=S)C1CCS(=O)(=O)C1 (stereo not drawn) | 7.38µM* | 13.1µM* | -2.1% | 9.4 | 15.2 | -13.3%
Cc1ccc(C)c(NC(=O)CCN2CCOCC2)c1 | ? | 20.8% | 1.5% | -2.6 | -11.4 | -3.1%
O=C(CSc1n[nH]c(-c2ccccn2)n1)Nc1cccc(Cl)c1 | ? | ? | -0.3% | -0.8 | -10.9 | -8.8%
O=C1O/C(=C/Br)CCC1c1cccc2ccccc12 (stereo not drawn) | / | / | / | / | / | -14.6%
CCCN(C(=O)CSc1nnnn1-c1ccccc1OC)C1CCS(=O)(=O)C1 (stereo not drawn) | -22.4% | ? | -2.3% | -1.2 | -4.9 | 0.5%
O=C(CNC(=O)c1ccccc1Br)N/N=C/c1cc(Br)ccc1O | 1.4% | ? | 0.3% | -2.7 | 29.2 | /
Cc1cc(C)cc(NC(=O)COc2ccc3c(C)c(Cc4ccccc4)c(=O)oc3c2)c1 | ? | 8.28µM* | 1.2% | -3.2 | -9.6 | 17.8%
C=CCn1c(SCC(=O)Nc2cc(C)nn2-c2ccccc2)nnc1C1CCCCC1 | 11.7µM* | -14.9% | 3.0% | 14.1 | -11.8 | 0.4%
CC(C)c1ccc(CNc2c([N+](=O)[O-])c(=O)oc3ccccc23)cc1 | 46.2% | ? | -2.3% | 5.9 | 40.2 | /
CCn1cc(C(=O)NC(C)C)c(=O)c2cc(F)c(N3CCN(C(=O)c4ccco4)CC3)cc21 | 5.86µM* | 5.22µM* | 2.6% | -2.0 | -17.2 | -1.9%
O=C1CN(C(=O)COC(=O)c2ccc[n+]([O-])c2)c2ccccc2N1 | 6.6% | 20.4% | -0.1% | -1.8 | -8.3 | /
COc1cc(OC)cc(-c2c(-c3ccc(F)cc3)c3cc(-c4cnc(OC)nc4)ccc3n2C)c1 | 4.65µM* | 4.15µM* | -2.0% | / | / | /
N#C/C(=C\c1cccs1)C(=O)N1CCOCC1 | 5.7% | -1.0% | 0.1% | -1.6 | 6.8 | 1.3%
Cc1cccc(NS(=O)(=O)c2ccc(C)c(C(=O)N(C)C3CCN(C)CC3)c2)c1 | 12.0% | 10.9% | -4.0% | / | / | /
Cc1ccc(C)c(NC(=O)CN(C)C(=O)/C=C/c2ccco2)c1 | 7.0% | -5.5% | -0.4% | 10.0 | -0.7 | /
CN(c1ccc(C(=O)NCc2ccco2)cc1)S(C)(=O)=O | / | 12.0% | -2.3% | -1.9 | 18.4 | 9.7%
O=C(/C=C(\O)c1ccccc1)C(=O)NNC(=O)c1ccccc1[N+](=O)[O-] | 50.8% | 67.5% | 0.6% | 16.7* | 71.4* | -3.5%
Cc1ccn2cc(CSc3ccccc3N)nc2c1 | 108.9% | 172.7% | -0.7% | 46.1* | 105.0* | 0.5%
O=C(O)COc1ccccc1/C=N/NC(=O)CSc1nc2ccccc2n1Cc1ccccc1Cl | ? | ? | 0.9% | -2.0 | -1.6 | 14.7%
Cc1cc(NC(=O)c2ccc(C)c(C)c2)no1 | ? | 0.0% | -4.2% | 37.1* | / | -32.2%
COc1cc2c(cc1OC)C1O[C@](CCCCN3C(=O)c4ccccc4C3=O)(C2)OC2=C1C(=O)CC(C)(C)C2 | ? | 0.239µM* | ? | -2.2 | i | -6.2%
NC(=O)COc1ccccc1C1=NO[C@@](CC(=O)O)(C(=O)Nc2ccc3c(c2)OCCO3)C1 | 4.7% | / | 0.9% | 19.2* | 30.5 | 1.9%
O=C(NNC(=O)c1ccccc1Cl)c1ccco1 | 46.7% | 37.1% | 0.0% | 17.3* | 42.0 | 4.2%
CCN(CC(=O)Nc1cc(Cl)ccc1C)C(=O)c1ccc(=O)n(Cc2ccccc2)n1 | 9.28µM* | ? | 3.6% | 1.8 | -13.1 | -3.3%
O=C(N/N=C/c1ccc(O)c(O)c1)NC12CC3CC(CC(C3)C1)C2 | 7.2% | -19.7% | -0.7% | 2.8 | 4.5 | 1.3%
CCOc1nc(Nc2ccc(OC)cc2)nc(OCC)n1 | / | -12.4% | 2.1% | -3.1 | -7.5 | -10.8%
CC(=O)N1N=C(c2c(O)n(C)c(=O)n(C)c2=O)CC1c1ccccc1 (stereo not drawn) | 2.62µM* | 3.7µM* | 0.9% | -3.1 | -2.2 | 3.1%
